The record followed here is PubChem BioAssay (Tox21).

The target in experiment [1] is Estrogen receptor beta (Homo sapiens) (UniProt Q92731). Description: qHTS assay to identify small molecule agonists of the estrogen receptor beta (ER-beta) signaling pathway (AID 1259377; active = well fitted activation curve with a large enough effect in the signal ratio in the repeat runs, not every such curve was filed as active; the % refers to the signal ratio). In outline: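 ER-beta-UAS-bla HEK293T cells in medium with 2% charcoal-stripped FBS were exposed to compounds for 16 h at 37C. Beta-lactamase reporter activity was read as fluorescence after 2 h with LiveBLAzer B/G FRET substrate at room temperature.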
In general terms: In qHTS, concentration-response curves come from the screen itself.

Experiment [2] in a line: qHTS assay to identify small molecule agonists of the androgen receptor (AR) signaling pathway in the presence of an antagonist - cell viability counter screen (AID 1259379). Also: nearly all actives have a fitted effect of over 25% in size. Also: potency is read from the fitted curve at half-maximal effect. In outline: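 MDA-kb2 human breast carcinoma cells (stable MMTV-luciferase, AR/GR responsive) were seeded 3,000 cells/well, pre-incubated 5 hr at 37C without CO2, then given 3.0uM nilutamide and compounds at 15 concentrations for 16 hr. Viability was read by CellTiter-Fluor fluorescence.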

A short description of experiment [3]: qHTS assay to identify small molecule agonists of the estrogen receptor beta (ER-beta) signaling pathway - cell viability counter screen (AID 1259380). Also: nearly all actives have a fitted effect of over 30% in size. In outline:
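ER-beta-UAS-bla HEK293T cells in medium with 2% charcoal-stripped FBS were preincubated 6 hr at 37C, dosed with compound in DMSO for 16 hr, then after the bla read, CellTiter-Glo was added for 30 min at room temperature; luminescence recorded.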

A short description of experiment [4]: qHTS assay to identify small molecule antagonists of the estrogen receptor beta (ER-beta) signaling pathway - cell viability counter screen (AID 1259382).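 Also: HEK293T cells carrying ER-beta-UAS-bla reporter stimulated with estradiol; series mostly up to about 92 µM; nearly all actives have a fitted effect of over 55% in size.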 The method, boiled down:
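ER-beta-UAS-bla HEK293T cells (2,000/well, 2% charcoal-stripped FBS) were pre-incubated 6 hr at 37C, then given compound plus 1nM final 17-beta-estradiol for 16 hr. Viability was read in the same wells by CellTiter-Glo luminescence after 30 min at room temperature.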

The target in experiment [5] is Estrogen receptor (Homo sapiens) (UniProt P03372). Description: qHTS assay to identify small molecule agonists of the estrogen receptor alpha (ER-alpha) signaling pathway in the presence of an antagonist (AID 1259383; calls by dose curve; also: top concentration of the series differs between compounds; nearly all actives have a fitted effect of over 15% in size). In outline:
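VM7Luc4E2 cells (endogenous full-length ER-alpha, 4×ERE-luciferase) were precultured 5 days in phenol red-free medium with 10% charcoal-stripped FBS, given 10.0nM ICI-182,780 (final), then treated with compounds at 15 concentrations for 22hr at 37C; luminescence read with ONE-Glo.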

Experiment [6] can be described thus: qHTS assay to identify small molecule agonists of the estrogen receptor alpha (ER-alpha) signaling pathway in the presence of an antagonist - cell viability counter screen (AID 1259386).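 Also: series mostly up to about 92 µM; cells exposed to compounds for 22 h at 37 °C before the viability read; nearly all actives have a fitted effect of over 30% in size.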 In outline: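 VM7Luc4E2 cells (endogenous full-length ER-alpha, 4×ERE-luciferase) were held 5 days in phenol red-free medium with 10% charcoal-stripped FBS, plated, then given 10.0nM ICI-182,780 and compounds at 15 concentrations for 22hr at 37C; viability read by CellTiter-Fluor fluorescence.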

Experiment [7] has as its target Progesterone receptor (Homo sapiens) (UniProt P06401). Description: qHTS assay to identify small molecule agonists of the progesterone receptor (PR) signaling pathway (AID 1346784; calls by dose curve; also: nearly all actives have a fitted effect of over 30% in size). In outline:
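PR-UAS-bla HEK 293T cells (beta-lactamase reporter under UAS) in 2% charcoal-stripped FBS, dosed with 23 nL compound after 6 hr, incubated 16hr at 37C. LiveBLAzer B/G FRET substrate added, fluorescence read after 2 hours.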

Experiment [8] has the same target. In words: qHTS assay to identify small molecule antagonists of the progesterone receptor (PR) signaling pathway (AID 1346795; active = well fitted inhibition curve with a large enough effect in the signal ratio in the repeat runs, not every such curve was filed as active; the % refers to the signal ratio; also: potency is read from the fitted curve at half-maximal effect). In outline:
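PR-UAS-bla HEK293T cells with beta-lactamase reporter under UAS control, in 2% charcoal-stripped FBS, treated with compounds plus 1 nM promegestone (R5020, final) for 16 hr at 37C. Read-out: FRET beta-lactamase substrate fluorescence after 2 hr at room temperature.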

Experiment [9] in a line: qHTS assay to identify small molecule antagonists of the progesterone receptor (PR) signaling pathway - cell viability counter screen (AID 1346798). Also: series mostly up to about 92 µM; nearly all actives have a fitted effect of over 50% in size. In outline: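 PR-UAS-bla HEK293T cells, 3,000/well in 2% charcoal-stripped FBS medium, dosed with compounds plus R5020 agonist and incubated 16 h at 37C. Viability then measured in the same wells by CellTiter-Glo luminescence after 30 min at RT.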

Experiment [10] in a line: qHTS assay to identify small molecule agonists of the progesterone receptor (PR) signaling pathway - cell viability counter screen (AID 1346799; calls by dose curve; also: nearly all actives have a fitted effect of over 45% in size). The method, boiled down: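 Counter screen in the PR-UAS-bla HEK293T wells (2% charcoal-stripped FBS, 16 h compound exposure at 37 C) after the bla read. CellTiter-Glo added, 30 min at room temperature, luminescence read as cell viability.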

Experiment [11] is described as follows: qHTS assay to identify small molecule antagonists of the TGF-beta/Smad signaling pathway - cell viability counter screen (AID 1346824). Also: nearly all actives have a fitted effect of over 50% in size. The method, boiled down:
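SBE-bla HEK 293T cells, incubated overnight, then compound plus 0.25 ng/mL TGF-beta1 (stock added) for 5 hr at 37 C. Viability was read in the same wells by CellTiter-Glo luminescence after 30 min at room temperature.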

Experiment [12] is described as follows: qHTS assay to identify small molecule agonists of the TGF-beta/Smad signaling pathway - cell viability counter screen (AID 1346829). Also: top concentration of the series differs between compounds; nearly all actives have a fitted effect of over 45% in size. The method, boiled down: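 Luminescence from CellTiter-Glo, read after a 30 min room-temperature incubation, gives cell viability of SBE-bla HEK 293T cells treated 5 hr with compounds at 37 C.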
Experiment [13] in a line: qHTS assay to identify small molecule agonists of the TGF-beta/Smad signaling pathway (AID 1346859; active = well fitted activation curve with a large enough effect in the signal ratio in the repeat runs, not every such curve was filed as active; the % refers to the signal ratio; also: series mostly up to about 77 µM). In outline: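 SBE-bla HEK293T cells plated overnight, then compound exposure for 5 h at 37 C. Beta-lactamase reporter read with LiveBLAzer B/G FRET substrate after 2 h at room temperature, fluorescence at 405 nm excitation, 460/530 nm emission.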
The target of experiment [14] is Thyrotropin-releasing hormone receptor (Homo sapiens) (UniProt P34981). In words: qHTS assay to identify small molecule antagonists of the thyrotropin-releasing hormone receptor (TRHR) signaling pathway (AID 1346877; active = well fitted inhibition curve with a large enough effect in the repeat runs, not every such curve was filed as active; also: series mostly up to about 51 µM). In outline: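 TRHR-expressing HEK293 cells were seeded, cultured 18 h at 37 °C, then loaded with calcium dye for 2 h. Compounds were pre-incubated 5 min at room temperature before 1 nM TRH (final) was added, and kinetic fluorescence was recorded for 3 min.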

The target is the same in experiment [15]. In words: qHTS assay to identify small molecule agonists of the thyrotropin-releasing hormone receptor (TRHR) signaling pathway (AID 1346891; calls by dose curve; also: series mostly up to about 58 µM). The method, boiled down: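 HEK293 cells expressing TRHR plated 18 h at 37 C/5% CO2, calcium dye-loaded 2 h at 37 C, then compound added (agonist mode); kinetic calcium fluorescence read 3 min at 1 s intervals; 15 concentrations in triplicate.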

The nature of experiment [16]: qHTS assay to identify small molecule agonists or antagonists of the thyroid stimulating hormone receptor (TSHR) signaling pathway - wild type cell line counter screen (AID 1259384; calls by dose curve). In outline:
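Wild-type Hek293 cells, 800/well, 18 h at 37C, then compound with Ro20-1724 for 30 min RT. cAMP by HTRF (cAMP-d2/anti-cAMP cryptate), 1 h RT, fluorescence read. 15 concentrations, triplicates.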

Experiment [17] deals with Thyrotropin receptor (Homo sapiens) (UniProt P16473). Description: qHTS assay to identify small molecule antagonists of the thyroid stimulating hormone receptor (TSHR) signaling pathway (AID 1259385; calls by dose curve; also: nearly all actives have a fitted effect of over 20% in size). In outline:
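TSHR-HEK293 cells (800/well) plated 18 h, then compounds with Ro20-1724 and TSH at 1.5 ng/mL final, 30 min at room temperature. cAMP quantified by HTRF (cAMP-d2/anti-cAMP-cryptate, 1 h); 15 concentrations in triplicate.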

A short description of experiment [18]: Human pregnane X receptor (PXR) small molecule agonists, qHTS cell viability counter screen (AID 1346977). Also: nearly all actives have a fitted effect of over 50% in size. The method, boiled down: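 PXR-Luc HepG2 cells (2,000/well, 5% charcoal-stripped FBS) preincubated 5 hr, then exposed to compounds 24 hr at 37 C. Viability read in the same wells by CellTiter-Fluor fluorescence, reagent added at 23 hr, 1 hr incubation.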

Each structure is given as a SMILES string. Inconclusive results are not listed. Where a structure was tested more than once in an assay, its records may differ in their call. Active and inactive are the calls of the source. Unless noted, calls follow the shape of the dose curve; as a rule, active = well fitted curve in the direction sought with a large enough effect in the repeat runs; inconclusive = weak or mixed curves; inactive = no such curve, though single readings can be large; an effect the other way counts as inactive or inconclusive.

Sequence of Progesterone receptor (Homo sapiens) (P06401 whole entry, looked up): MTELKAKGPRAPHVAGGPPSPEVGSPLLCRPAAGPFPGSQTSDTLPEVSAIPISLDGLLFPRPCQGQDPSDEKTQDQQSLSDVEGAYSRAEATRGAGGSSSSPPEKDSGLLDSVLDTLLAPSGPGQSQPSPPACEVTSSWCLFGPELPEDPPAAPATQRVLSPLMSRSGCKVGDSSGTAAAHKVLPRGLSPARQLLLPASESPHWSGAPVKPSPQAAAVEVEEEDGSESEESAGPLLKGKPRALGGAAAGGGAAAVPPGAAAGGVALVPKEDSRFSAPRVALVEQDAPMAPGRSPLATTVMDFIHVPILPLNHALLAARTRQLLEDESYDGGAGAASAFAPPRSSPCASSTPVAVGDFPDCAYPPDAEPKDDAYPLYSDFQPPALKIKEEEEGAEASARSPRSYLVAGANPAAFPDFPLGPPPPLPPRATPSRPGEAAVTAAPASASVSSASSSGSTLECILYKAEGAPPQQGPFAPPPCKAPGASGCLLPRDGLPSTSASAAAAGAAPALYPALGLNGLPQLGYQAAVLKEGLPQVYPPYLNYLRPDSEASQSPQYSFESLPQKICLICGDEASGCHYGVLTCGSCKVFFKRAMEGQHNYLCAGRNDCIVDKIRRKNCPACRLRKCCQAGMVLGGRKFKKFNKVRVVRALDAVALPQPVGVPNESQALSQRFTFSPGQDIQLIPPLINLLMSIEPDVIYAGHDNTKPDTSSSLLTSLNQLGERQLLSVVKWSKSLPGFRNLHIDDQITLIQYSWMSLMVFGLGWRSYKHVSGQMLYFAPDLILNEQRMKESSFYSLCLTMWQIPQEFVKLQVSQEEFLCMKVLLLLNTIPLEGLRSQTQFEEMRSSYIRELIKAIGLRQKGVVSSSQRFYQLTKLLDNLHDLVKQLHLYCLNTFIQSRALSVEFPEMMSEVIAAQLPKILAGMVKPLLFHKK
Sequence of Thyrotropin-releasing hormone receptor (Homo sapiens) (P34981 whole entry, looked up): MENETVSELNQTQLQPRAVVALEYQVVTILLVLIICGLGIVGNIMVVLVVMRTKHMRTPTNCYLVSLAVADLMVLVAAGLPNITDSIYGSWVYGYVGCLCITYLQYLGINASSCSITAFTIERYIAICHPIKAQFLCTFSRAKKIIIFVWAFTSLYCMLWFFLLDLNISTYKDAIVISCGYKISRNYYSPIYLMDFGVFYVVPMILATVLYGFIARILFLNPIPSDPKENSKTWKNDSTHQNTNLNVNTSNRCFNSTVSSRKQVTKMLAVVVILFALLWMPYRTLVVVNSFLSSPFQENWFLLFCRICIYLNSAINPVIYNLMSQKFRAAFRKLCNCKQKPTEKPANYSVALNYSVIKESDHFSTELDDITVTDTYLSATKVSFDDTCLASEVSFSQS
Sequence of Estrogen receptor (Homo sapiens) (P03372 whole entry, looked up): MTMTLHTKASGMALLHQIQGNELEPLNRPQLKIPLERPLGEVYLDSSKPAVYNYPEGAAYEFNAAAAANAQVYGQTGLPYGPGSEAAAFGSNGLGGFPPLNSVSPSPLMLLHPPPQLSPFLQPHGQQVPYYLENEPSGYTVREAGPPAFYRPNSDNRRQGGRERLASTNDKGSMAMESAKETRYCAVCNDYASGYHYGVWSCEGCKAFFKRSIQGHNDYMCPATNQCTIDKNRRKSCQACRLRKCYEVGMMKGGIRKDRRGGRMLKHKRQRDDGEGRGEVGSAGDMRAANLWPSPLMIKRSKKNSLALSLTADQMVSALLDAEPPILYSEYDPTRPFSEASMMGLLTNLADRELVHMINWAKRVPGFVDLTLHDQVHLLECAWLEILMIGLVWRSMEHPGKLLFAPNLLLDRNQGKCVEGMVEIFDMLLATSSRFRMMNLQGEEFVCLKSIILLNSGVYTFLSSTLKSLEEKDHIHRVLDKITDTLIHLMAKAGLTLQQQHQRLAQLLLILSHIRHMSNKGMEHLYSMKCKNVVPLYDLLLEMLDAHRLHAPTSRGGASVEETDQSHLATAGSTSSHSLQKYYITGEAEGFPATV
Sequence of Estrogen receptor beta (Homo sapiens) (Q92731 whole entry, looked up): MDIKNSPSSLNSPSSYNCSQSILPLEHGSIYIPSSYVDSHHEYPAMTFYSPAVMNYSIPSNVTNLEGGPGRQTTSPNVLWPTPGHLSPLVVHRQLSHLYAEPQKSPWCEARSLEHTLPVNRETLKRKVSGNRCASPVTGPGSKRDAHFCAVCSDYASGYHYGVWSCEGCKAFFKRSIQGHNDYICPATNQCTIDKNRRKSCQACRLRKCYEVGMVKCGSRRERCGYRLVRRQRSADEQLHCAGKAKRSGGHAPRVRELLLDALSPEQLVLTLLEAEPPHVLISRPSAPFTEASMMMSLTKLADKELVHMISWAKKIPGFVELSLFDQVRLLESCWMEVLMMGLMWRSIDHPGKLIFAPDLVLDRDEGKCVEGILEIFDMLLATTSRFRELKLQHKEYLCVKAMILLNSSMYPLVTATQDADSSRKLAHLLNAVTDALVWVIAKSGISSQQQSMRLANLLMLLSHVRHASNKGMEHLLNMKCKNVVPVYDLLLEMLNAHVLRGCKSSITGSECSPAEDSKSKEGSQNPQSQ
Sequence of Thyrotropin receptor (Homo sapiens) (P16473 whole entry, looked up): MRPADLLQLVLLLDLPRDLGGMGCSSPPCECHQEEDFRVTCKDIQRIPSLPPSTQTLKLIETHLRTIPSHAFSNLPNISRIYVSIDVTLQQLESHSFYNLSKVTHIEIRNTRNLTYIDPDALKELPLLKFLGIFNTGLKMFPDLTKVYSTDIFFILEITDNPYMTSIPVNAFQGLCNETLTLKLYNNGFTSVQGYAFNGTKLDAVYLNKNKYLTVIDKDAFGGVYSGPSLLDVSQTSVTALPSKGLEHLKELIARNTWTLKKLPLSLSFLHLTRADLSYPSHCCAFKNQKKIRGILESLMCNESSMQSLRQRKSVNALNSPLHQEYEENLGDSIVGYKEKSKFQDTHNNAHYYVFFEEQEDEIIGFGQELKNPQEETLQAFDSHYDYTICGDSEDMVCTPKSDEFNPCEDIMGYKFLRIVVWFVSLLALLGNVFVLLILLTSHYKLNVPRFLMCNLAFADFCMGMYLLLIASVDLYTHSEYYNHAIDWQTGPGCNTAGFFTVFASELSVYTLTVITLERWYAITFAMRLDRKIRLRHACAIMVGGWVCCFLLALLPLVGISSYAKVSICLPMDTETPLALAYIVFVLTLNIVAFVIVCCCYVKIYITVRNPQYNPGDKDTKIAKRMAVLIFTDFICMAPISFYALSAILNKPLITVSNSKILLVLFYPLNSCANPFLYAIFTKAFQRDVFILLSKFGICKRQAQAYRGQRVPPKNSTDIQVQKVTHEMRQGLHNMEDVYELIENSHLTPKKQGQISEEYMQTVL

Take `COP(=S)(OC)Oc1ccc(SC)c(C)c1`: the Potency entry in [1], in [2], in [3], in [6], in experiment [7] and in [9] was “inactive” in each case. Further, the Potency entry in experiment [11] and in experiment [12] was “inactive” each time. For the same molecule, the molecule was classed as inactive in experiment [4], in experiment [5], in experiment [10], in experiment [13], in experiment [14] and in experiment [15]. For the same molecule, the Potency in experiment [8] is 13.5 µM (active).
As to `COC(=O)Nc1cccc(OC(=O)Nc2cccc(C)c2)c1`, the Potency result in [1], in experiment [2], in [3], in experiment [6], in [7] and in experiment [8] was “inactive” each time. Further, the Potency entry in experiment [9], in [11] and in experiment [12] was “inactive” each time. For the same molecule, the outcome in [4] and in experiment [10] was inactive.
Turning to `N#Cc1cccc(C#N)c1`, the Potency result in experiment [1], in [2], in experiment [3], in experiment [6], in experiment [7] and in experiment [8] was “inactive” throughout. The Potency result in experiment [9] and in experiment [11] was “inactive” in each case. In addition, the call in [4], in experiment [16], in [17], in experiment [10], in [13] and in experiment [14] was inactive. For the same molecule, in experiment [15], the result was inactive.
With `CN1C(=O)CCS(=O)(=O)C1c1ccc(Cl)cc1` (stereo not drawn), the Potency entry in [1], in [2], in experiment [3], in experiment [6], in experiment [7] and in experiment [8] was “inactive” each time. The Potency result in [9] and in experiment [11] was “inactive” each time. The molecule was classed as inactive in experiment [4], in experiment [16], in experiment [17] and in [10].
As for `C=C(C)C(=O)OCC(CC)CCCC` (stereo not drawn), the Potency entry in experiment [1], in experiment [3], in experiment [6], in experiment [7], in experiment [8] and in [11] was “inactive” throughout. Besides, the Potency result in [18] is “inactive”. Besides, in experiment [2], the Potency was 55.5 µM (active) and inactive. Also, the call in [4], in experiment [5], in experiment [16], in experiment [17] and in experiment [10] was inactive.
For the molecule `O=[N+]([O-])c1cc([As](=O)(O)O)ccc1O`, the Potency entry in experiment [1], in [2], in [3], in experiment [7], in experiment [8] and in experiment [9] was “inactive” throughout. In addition, the Potency entry in experiment [11], in experiment [12] and in experiment [18] was “inactive” in each case. Besides, the result in experiment [4], in [5], in experiment [16], in experiment [17], in experiment [10] and in experiment [13] was inactive. The outcome in experiment [14] and in experiment [15] was inactive.
Turning to `CNC(=O)O/N=C/C(C)(C)S(C)=O` (stereo not drawn), the Potency result in experiment [1], in experiment [2], in [3], in experiment [6], in experiment [7] and in experiment [8] was “inactive” in each case. Besides, the Potency result in [9] and in experiment [18] was “inactive” throughout. For the same molecule, the result in experiment [4], in experiment [5], in [16], in [17], in experiment [10] and in experiment [13] was inactive. The result in experiment [14] and in experiment [15] was inactive.
With `O=[N+]([O-])c1ccc(Cl)c(Cl)c1`, the Potency entry in [2], in [3], in experiment [6], in experiment [7], in [8] and in [9] was “inactive” each time. In addition, the Potency result in experiment [11] and in [12] was “inactive” each time. The outcome in experiment [4], in experiment [5], in experiment [16], in experiment [17], in [10] and in [14] was inactive. The molecule was called inactive in experiment [15].
In the case of `C/C=C/c1ccc2c(c1)OCO2`, the Potency entry in experiment [2], in experiment [3], in experiment [6], in experiment [7], in experiment [8] and in [9] was “inactive” in each case. Also, the Potency entry in experiment [11], in [12] and in experiment [18] was “inactive” in each case. The result in experiment [4], in experiment [16], in experiment [17], in [10] and in [13] was inactive.
For the molecule `CCCCCCCCCCCCCCCCCC(=O)O`, the Potency result in [2], in experiment [3], in experiment [6], in [7], in [9] and in experiment [11] was “inactive” in each case. Also, the result in [4], in [10] and in [13] was inactive. In addition, the Potency in experiment [8] is 10.8 µM (active) and inactive.
